These results are taken from PubChem BioAssay (NCI).

Assay [1] can be described thus: NCI Yeast Anticancer Drug Screen. Data for the rad50 strain (AID 155).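 Also: 0% = growth of vehicle-only cultures of the same strain.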 To be noted: S. cerevisiae rad50 strain growth inhibition, active compounds read high. An outline of the steps: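 Vehicle-treated cultures provide the reference for the growth inhibition reported for compound-exposed, repair-deficient yeast.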
A short description of assay [2]: NCI Yeast Anticancer Drug Screen. Data for the mec2-1 strain (AID 157). To be noted: S. cerevisiae mec2-1 strain, active compounds read high. An outline of the steps:
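Mutant yeast (mec2-1) grown with compound; growth inhibition relative to vehicle control reported.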

Assay [3] is described as follows: NCI Yeast Anticancer Drug Screen. Data for the sgs1 mgt1 strain (AID 161).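 Also: 0% = growth of cultures given vehicle only.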 The conditions noted are these: S. cerevisiae sgs1 mgt1 strain, active compounds read high. In short, it runs like this: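 This yeast growth screen uses a strain with defined DNA-repair lesions; compound-treated growth is compared with vehicle-treated growth.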
Assay [4] is described as follows: NCI Yeast Anticancer Drug Screen. Data for the cln2 rad14 strain (AID 165).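 Also: 0% = growth equal to vehicle treated cultures.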 The conditions noted are these: S. cerevisiae cln2 rad14 strain, active compounds read high. An outline of the steps: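 Readout is yeast growth inhibition versus vehicle-treated controls, using a strain with cln2 and rad14 alterations exposed to compound.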
Assay [5] is described as follows: NCI Yeast Anticancer Drug Screen. Data for the bub3 strain (AID 167). To be noted: S. cerevisiae bub3 mutant strain, active compounds read high. In short, it runs like this:
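Mutant yeast screening strain plus compound; vehicle-treated cultures serve as the 0% inhibition reference.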

Assay [6] in a line: NCI Yeast Anticancer Drug Screen. Data for the mlh1 rad18 strain (AID 175). The conditions noted are these: S. cerevisiae mlh1 rad18 strain growth inhibition, active compounds read high. In short, it runs like this:
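Genetically defined yeast (DNA repair-deficient) exposed to compounds; growth inhibition determined relative to vehicle.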

Setting [7] is: at 5.0 µM (retest, dose inferred, filed as 0.5).
Setting [8] is: at 50.0 µM (retest, dose inferred, filed as 5.0).

This is part of a sample that, as a whole, favours compounds with a hit. Of some 79,000 tested, about 15% had one in any assay. Unmarked numbers belong to inactive results. Calls of active or inactive are those of the source. Rule as the data show it: active = growth inhibition above about 70%; inactive = the rest.

Turning to `O=C1CCCC1Cl` (stereo not given), the growth inhibition is -2% in assay [1] (setting [7]); 3% in assay [1] (setting [8]); 39.8% in assay [1] (at 50.0 µM); -2% in assay [2] (setting [7]); -3% in assay [2] (setting [8]); 82.6% (active) in assay [2] (at 50.0 µM). The growth inhibition in assay [3] (setting [7]) is -4%; in assay [3] (setting [8]) it was 0%; in assay [3] (at 50.0 µM), 12.5%; in assay [4] (setting [7]), -2%; in assay [4] (setting [8]), -8%; in assay [4] (at 50.0 µM) it was 81.9% (active). In addition, the growth inhibition in assay [5] (setting [7]) was 4%; in assay [5] (setting [8]), -4%; in assay [5] (at 50.0 µM) it was 99.3% (active).
For `COc1cc(C2c3cc4c(cc3[C@@H](Nc3ccc([N+](=O)[O-])cc3)C3COC(=O)[C@H]23)OCO4)cc(OC)c1O` (stereo not given in full), the growth inhibition in assay [1] (setting [7]) is 96% (active); in assay [1] (setting [8]) it was 96% (active); in assay [1] (at 50.0 µM), 84.4% (active); in assay [2] (setting [7]), 97% (active); in assay [2] (setting [8]), 97% (active); in assay [2] (at 50.0 µM) it was 91% (active). The growth inhibition in assay [3] (setting [7]) was 49%; in assay [3] (setting [8]), 98% (active); in assay [3] (at 50.0 µM), 87.7% (active); in assay [4] (setting [7]), 22%; in assay [4] (setting [8]), 97% (active); in assay [4] (at 50.0 µM) it was 86.6% (active). For the same compound, the growth inhibition is 54% in assay [5] (setting [7]); 98% (active) in assay [5] (setting [8]); 87.2% (active) in assay [5] (at 50.0 µM); 95% (active) in assay [6] (setting [7]); 96% (active) in assay [6] (setting [8]); 88.5% (active) in assay [6] (at 50.0 µM).
For the compound `[Cl][Hg][c]1ccc2ccccc2c1`, the growth inhibition is 99% (active) in assay [1] (setting [7]); 98% (active) in assay [1] (setting [8]); 85.8% (active) in assay [1] (at 50.0 µM); 100% (active) in assay [2] (setting [7]); 97% (active) in assay [2] (setting [8]); 89.5% (active) in assay [2] (at 50.0 µM). Further, the growth inhibition in assay [3] (setting [7]) is 100% (active); in assay [3] (setting [8]), 98% (active); in assay [3] (at 50.0 µM), 90.9% (active); in assay [4] (setting [7]), 100% (active); in assay [4] (setting [8]) it was 97% (active); in assay [4] (at 50.0 µM), 89.3% (active). The growth inhibition in assay [5] (setting [7]) was 99% (active); in assay [5] (setting [8]) it was 97% (active); in assay [5] (at 50.0 µM), 88.1% (active); in assay [6] (setting [7]), 100% (active); in assay [6] (setting [8]) it was 97% (active).
With `CC([CH2][Hg][Cl])c1ccccc1` (stereo not given), the growth inhibition was 99% (active) in assay [1] (setting [7]); 99% (active) in assay [1] (setting [8]); 99.3% (active) in assay [1] (at 50.0 µM); 100% (active) in assay [2] (setting [7]); 100% (active) in assay [2] (setting [8]); 99.5% (active) in assay [2] (at 50.0 µM). For the same compound, the growth inhibition in assay [3] (setting [7]) is 100% (active); in assay [3] (setting [8]), 99% (active); in assay [3] (at 50.0 µM), 99.6% (active); in assay [4] (setting [7]), 99% (active); in assay [4] (setting [8]), 99% (active); in assay [4] (at 50.0 µM), 99.5% (active). The growth inhibition in assay [5] (setting [7]) is 99% (active); in assay [5] (setting [8]), 99% (active); in assay [5] (at 50.0 µM), 99.6% (active); in assay [6] (setting [7]) it was 100% (active); in assay [6] (setting [8]), 99% (active); in assay [6] (at 50.0 µM), 99.5% (active).
`COC1OCCC[CH]1[Hg][Cl]` (stereo not given): the growth inhibition was 98% (active) in assay [1] (setting [7]); 99% (active) in assay [1] (setting [8]); 99.2% (active) in assay [1] (at 50.0 µM); 100% (active) in assay [2] (setting [7]); 99% (active) in assay [2] (setting [8]); 99.3% (active) in assay [2] (at 50.0 µM). Besides, the growth inhibition was 99% (active) in assay [3] (setting [7]); 99% (active) in assay [3] (setting [8]); 99.5% (active) in assay [3] (at 50.0 µM); 99% (active) in assay [4] (setting [7]); 99% (active) in assay [4] (setting [8]); 99.3% (active) in assay [4] (at 50.0 µM). Further, the growth inhibition in assay [5] (setting [7]) is 99% (active); in assay [5] (setting [8]) it was 99% (active); in assay [5] (at 50.0 µM) it was 99.5% (active); in assay [6] (setting [7]), 99% (active); in assay [6] (setting [8]) it was 99% (active); in assay [6] (at 50.0 µM), 99.2% (active).
As for `Cc1cc(CCN)c(C)c2c1sc1ccccc12`, the growth inhibition in assay [1] (setting [7]) is 21%; in assay [1] (setting [8]), 99% (active); in assay [1] (at 50.0 µM), 99.7% (active); in assay [2] (setting [7]), 92% (active); in assay [2] (setting [8]) it was 100% (active); in assay [2] (at 50.0 µM), 94.3% (active). In addition, the growth inhibition in assay [3] (setting [7]) was 89% (active); in assay [3] (setting [8]), 100% (active); in assay [3] (at 50.0 µM) it was 99.7% (active); in assay [4] (setting [7]), 98% (active); in assay [4] (setting [8]), 99% (active); in assay [4] (at 50.0 µM), 89% (active). The growth inhibition in assay [5] (setting [7]) was 97% (active); in assay [5] (setting [8]) it was 99% (active); in assay [5] (at 50.0 µM) it was 95.1% (active).
`[C-]#[O+].[C-]#[O+].[C-]#[O+].[C-]#[O+].[Mo].c1cnc2c(c1)ccc1cccnc12`: the growth inhibition in assay [1] (setting [7]) was -2%; in assay [1] (setting [8]), 0%; in assay [1] (at 50.0 µM), 81% (active); in assay [2] (setting [7]) it was -8%; in assay [2] (setting [8]) it was -6%; in assay [2] (at 50.0 µM), 60.4%. In addition, the growth inhibition in assay [3] (setting [7]) was -6%; in assay [3] (setting [8]) it was -2%; in assay [3] (at 50.0 µM), 71.4% (active); in assay [4] (setting [7]) it was -5%; in assay [4] (setting [8]), -17%; in assay [4] (at 50.0 µM) it was 39.6%. Moreover, the growth inhibition in assay [5] (setting [7]) was -1%; in assay [5] (setting [8]), 6%; in assay [5] (at 50.0 µM), 79.1% (active); in assay [6] (setting [7]), -4%; in assay [6] (setting [8]), -8%; in assay [6] (at 50.0 µM), 81.9% (active).
Regarding `BrP(NC1CCCCCC1)(c1ccccc1)(c1ccccc1)c1ccccc1`, the growth inhibition in assay [1] (setting [7]) is 43%; in assay [1] (setting [8]) it was 97% (active); in assay [1] (at 50.0 µM) it was 98.5% (active); in assay [2] (setting [7]), 39%; in assay [2] (setting [8]), 99% (active); in assay [2] (at 50.0 µM) it was 99.3% (active). Besides, the growth inhibition was 47% in assay [3] (setting [7]); 98% (active) in assay [3] (setting [8]); 99.2% (active) in assay [3] (at 50.0 µM); 12% in assay [4] (setting [7]); 97% (active) in assay [4] (setting [8]); 98.7% (active) in assay [4] (at 50.0 µM). Also, the growth inhibition is 25% in assay [5] (setting [7]); 98% (active) in assay [5] (setting [8]); 99% (active) in assay [5] (at 50.0 µM); 65% in assay [6] (setting [7]); 98% (active) in assay [6] (setting [8]); 99% (active) in assay [6] (at 50.0 µM).
Take `CCCCCCCCCC(=O)[O][Hg][c]1ccccc1`: the growth inhibition in assay [1] (setting [7]) is 99% (active); in assay [1] (setting [8]) it was 99% (active); in assay [1] (at 50.0 µM), 71.5% (active); in assay [2] (setting [7]), 100% (active); in assay [2] (setting [8]), 99% (active); in assay [2] (at 50.0 µM), 99.7% (active). The growth inhibition in assay [3] (setting [7]) was 99% (active); in assay [3] (setting [8]), 100% (active); in assay [3] (at 50.0 µM), 99.5% (active); in assay [4] (setting [7]), 99% (active); in assay [4] (setting [8]), 99% (active); in assay [4] (at 50.0 µM), 99.4% (active). Besides, the figures for the growth inhibition in assay [5] (setting [7]), in assay [5] (setting [8]) and in assay [5] (at 50.0 µM) were 99% (active), 98% (active) and 99.3% (active), respectively.
Regarding `COc1cc(/C=C/[N+](=O)[O-])cc(Br)c1OC`, the growth inhibition in assay [1] (setting [7]) was 86% (active); in assay [1] (setting [8]) it was 98% (active); in assay [1] (at 50.0 µM), 90.6% (active); in assay [2] (setting [7]), 79% (active); in assay [2] (setting [8]), 99% (active); in assay [2] (at 50.0 µM) it was 92.3% (active). In addition, the growth inhibition in assay [3] (setting [7]) is 83% (active); in assay [3] (setting [8]), 98% (active); in assay [3] (at 50.0 µM), 92.5% (active); in assay [4] (setting [7]), 55%; in assay [4] (setting [8]) it was 97% (active); in assay [4] (at 50.0 µM), 90.2% (active). Besides, the growth inhibition in assay [5] (setting [7]) was 97% (active); in assay [5] (setting [8]) it was 98% (active); in assay [5] (at 50.0 µM), 91.5% (active); in assay [6] (setting [7]), 89% (active); in assay [6] (setting [8]), 98% (active); in assay [6] (at 50.0 µM), 91.7% (active).
